From PubChem
KB-V1 cytotox: KB-V1 MDR subline cytotoxicity. KB-V1 MDR cells viability, CellTiter-Glo, 72 h. Potency, µM (top dose mostly 46.1 µM), hits mostly cytotoxic. 400,000 tested, 3.4% active; further: on the % scale 0 is the no-effect control and ±100 the full control effect; nearly all actives have a fitted effect of over 60% in size
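KB-V1, DMEM (no phenol red) + 10% FBS; cpd pin-transferred, titration series; 72 h, 37 degrees C; CellTiter-Glo, luminescence. Data normalized, curve-fit.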
ATXN2 expr inh: inhibitors of ATXN2 expression. HEK-293 ATXN2-luciferase reporter, luminescence, 24 h. Potency, µM (doses to about 57 µM), for inactives: top-dose activity change, negative = inhibition, hits mostly inhibitors. 360,000 tested, 0.72% active. AID 1745845; further: on the % scale 0 is the no-effect control and ±100 the full control effect; nearly all actives have a fitted effect of over 55% in size
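ATXN2-luciferase reporter cells (luciferase flanked by upstream and downstream ATXN2 gene portions) were treated 24 h at 37 °C with compounds at up to 57 uM. SteadyGlo luminescence gave expression; GF-AFC fluorescence gave viability.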
KB-3-1 tox: kills parental KB-3-1 adenocarcinoma cells. AID 1347075. 400,000 tested, 1.4% active. Potency, µM (titrated, usually from 46.1 µM), hits mostly cytotoxic. KB-3-1 viability, CellTiter-Glo ATP luminescence, 72 h; further: on the % scale 0 is the no-effect control and ±100 the full control effect; nearly all actives have a fitted effect of over 60% in size
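Here the drug-naive KB-3-1 line serves as comparator for MDR sub-line selectivity; cells received compound titrations, 72 h at 37 °C, then CellTiter-Glo readout.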
S2 tox: viability counter-screen for ATXN expression inhibitors; 400,000 tested, 0.49% active; S2 cells (HEK-293 line with an ATXN2-luciferase reporter) viability, CellTiter-Fluor protease fluorescence, 24 h; Potency, µM (doses to about 56.7 µM), actives largely listed as cytotoxic; AID 651635; further: nearly all actives have a fitted effect of over 40% in size
HT1080 IDH1KD tx: kills HT-1080 cells with IDH1 knockdown | HT-1080 IDH1 knockdown viability, ATP luminescence, 48 h | Potency, µM (doses to about 46.1 µM), for inactives: at the highest dose activity, negative = toxicity, hits mostly cytotoxic | 360,000 tested, 2% active | AID 686971;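 further: 0% = DMSO wells and -100% = cell-free medium wells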
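After a 2 h attachment period, IDH1KD HT-1080 cells took pin-transferred compound for 48 h at 37 °C; ATP-based luminescence after 10 min room-temperature reagent incubation reported viability.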
HT1080NT lethal: kills 2HG-producing HT-1080-NT fibrosarcoma cells; HT-1080-NT fibrosarcoma viability, CellTiter-Glo ATP luminescence, 48 h; Potency, µM (titrated, usually from 46.1 µM), for inactives: at the top dose activity, negative = less viability, most hits filed as cytotoxic; 360,000 tested, 1.6% active; AID 686970;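 further: NT is the 2HG producing partner of a matched IDH1 knockdown line; 0% = DMSO-treated cells and -100% = media-only wells without cells; nearly all actives have a fitted effect of over 55% in size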
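HT-1080-NT fibrosarcoma cells (2HG-overproducing), 750 cells/well in RPMI with 5% FBS, dosed after 2 h and incubated 48 h at 37C. CellTiter-Glo luminescence normalized to DMSO and no-cell wells; concentration-response curves fitted and classed.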
* = called active by the depositor; i = inactive; ? = inconclusive; . = no result given; ! = not active in a repeat; [ ] = remark or other dose. The list is not random: actives were taken first. Their share in the collection is about 6.2%. The call rests on the fitted dose curve; in most records, active means well fitted curve in the direction sought with a large enough effect; inconclusive means small, poorly fitted or top-dose-only effect, or another doubt; inactive means no such curve, though single readings can be large; an effect the other way counts as inactive or inconclusive. Potency means the concentration at half of the fitted maximal effect.

SMILES	KB-V1 cytotox	ATXN2 expr inh	KB-3-1 tox	S2 tox	HT1080 IDH1KD tx	HT1080NT lethal
CC(C)N1C(=O)c2ccccc2C1C(=O)NC1CCCCCC1 (centres undefined)	i	-18.2%	i	i	1.8%	0.4%[9.24 µM]
COc1ccc(C2C(=O)N(CCc3ccccc3)CC(=O)N2C2CCCCC2)cc1 (centres undefined)	3.66µM*	-2.3%	i	i	?	-5.8%
COCCn1c(-c2ccc(-c3ccc([N+](=O)[O-])cc3Br)o2)nc2c1c(=O)[nH]c(=O)n2CC(C)C	7.31µM*	-13.2%	i	.	-16.3%	?
C[C@H]1[C@@H](O)[C@@H](C)\C=C/C=C\C=C/C=C\C=C/C=C\C=C/[C@@H](O[C@H]2O[C@@H](C)[C@@H](O)[C@@H](N)[C@@H]2O)C[C@@H]2O[C@](O)(C[C@@H](O)C[C@@H](O)[C@@H](O)CC[C@@H](O)C[C@@H](O)CC(=O)O[C@H]1C)C[C@@H](O)[C@H]2C(=O)O (stereo in doubt)	.	.	.	i	.	.
O=C(N/N=C/c1cc2c(cc1Br)OCO2)c1cccnc1	?	20.6%	i	i	0.9%	0.9%
C=C(C(=O)c1ccccc1)C(C)CC(=O)c1ccccc1 (centres undefined)	i	?	i	.	20.6µM*	-25.3%
COc1ccc(C(=O)/C=C/c2cccs2)c(OC(=O)c2cccc([N+](=O)[O-])c2)c1	i	71.3%	7.31µM*	?	-1.7%	-1.2%
Cc1ccc2cc(/C=C/C(=O)c3ccco3)c(Cl)nc2c1	?	-8.4%	i	i	11.6µM*	?
O=C1C=CC(=O)N1CCCCCCCCCCN1C(=O)C=CC1=O	i	10µM*	?	8.91µM*	?	?
O=C(Nc1ccc2c(c1)OCO2)C1Cc2c(-c3ccc4c(c3)OCO4)ccnc2O1 (centres undefined)	8.2µM*	?	?	?	4.11µM*	?
CN1CCc2c(c3cnc4cc(Cl)ccc4c3n2C)C1	i	.	i	.	.	.
O=C(Nc1cc(C(F)(F)F)cc(C(F)(F)F)c1)c1cc(Cl)ccc1O	.	0.863µM*	.	.	.	.
c1cncc(-c2nc(NCCCN3CCOCC3)c3c4c(sc3n2)CCC4)c1	i	.	?	i	?	18.4µM*
CCC1(C2CCN(C(=O)c3ccccc3C)CC2)NC(=O)N(CCc2scnc2C)C1=O (centres undefined)	.	.	.	i	.	.
N=c1n(Cc2ccccc2)c2ccccc2n1CC(O)COc1ccccc1 (centres undefined)	20.6µM*	?	20.6µM*	?	?	?
Cc1ccc(Nc2sc(C(=O)c3ccccc3)c(N)c2S(=O)(=O)c2ccccc2)cc1Cl	i	.	i	.	.	.
Nc1ccc(/C=C/c2ccnc3ccccc23)c(N)c1	i	.	i	.	.	.
COc1ccc(CN2CCOc3c(O)cc(-c4cc(C)c5ccc(F)cc5n4)cc3C2)c(O)c1	.	.	.	i	.	.
Cc1nnc(-c2ccccc2)c(=O)n1/N=C/c1c(O)ccc2ccccc12	2.91µM*	?	?	i	?	?
COc1ccc(CC(N)c2csc(Nc3cccc(OC)n3)n2)cc1 (centres undefined)	?	-7.8%	i	?	-24.6%	25.9µM*
CC1(C)CC(=O)C2=C(C1)c1c(ccc3ccccc13)NC2c1ccc(C(=O)O)cc1 (centres undefined)	i	39.0%	i	.	-17.9%	-3.7%
COc1ccc(OC)c(CNC(=O)c2cnc(N(C)C)nc2)c1	i	-0.7%	i	i	.	.
COc1cccc(N2CCN(C(=O)c3ccc(CS(=O)c4ccccc4Cl)o3)CC2)c1 (centres undefined)	i	-0.5%	0.0082µM*	i	0.0082µM*	?
CCCCN(c1ccccc1)c1ncnc2c1cnn2-c1ccc(Cl)cc1	i	48.3%	i	i	.	.
Cn1cnc2c1c(=O)[nH]c(=O)n2C	.	30.6µM*!	.	i	.	.
